# Shown are actives, neighbours in structure and some others; about 2.3% of the full set was active somewhere.
# FBPA coupling cs = qHTS Assay for Inhibitors of Fructose-1,6-bisphosphate Aldolase from Giardia Lamblia: Coupling assay counterscreen. activity change, negative = inhibition, % at 58.2 µM, hits read low. AID 2472, 2010. 290,000 tested, 0.67% active. coupling enzyme system counterscreen, AmpLite Red fluorescence; in the data active means activity change below about -30%
#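 Counterscreen lacking aldolase: glyceraldehyde-3-phosphate coupling-enzyme reagent preincubated 10 min at RT with compound (at 57.5 uM final), then substrate/coupling system with AmpLite Red added; fluorescence read at 525/598 nm after 20 min RT.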
# USP1-UAF1 inh = Inhibitors of USP1/UAF1: Primary Screen. recombinant USP1/UAF1, Ub-Rhodamine cleavage fluorescence. Potency, µM (doses to about 57.1 µM), for the others: at the top dose activity change, negative = inhibition, usual class: inhibitors. Ubiquitin carboxyl-terminal hydrolase 1 (Homo sapiens), O94782. 390,000 tested, 0.23% active; further: potency means the concentration at half of the fitted maximal effect; nearly all actives have a fitted effect of over 60% in size
#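 High-throughput fluorogenic screen: 1nM USP1/UAF1 complex, Ub-Rho substrate 150nM final, 50mM HEPES pH 7.8 with 0.5mM EDTA, 0.1 mg/ml BSA, 1mM TCEP and 0.01% Tween-20.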
# Tau FP inhib = qHTS for Inhibitors of Tau Fibril Formation, Fluorescence Polarization | 280,000 tested, 0.39% active | K18 P301L tau heparin fibrillization, Alexa594 FP, 6 h | Potency, µM (top dose mostly 57.7 µM), for the others: top-dose activity, negative = inhibition, hits mostly inhibitors | Microtubule-associated protein tau (Homo sapiens), P10636; further: potency means the concentration at half of the fitted maximal effect; nearly all actives have a fitted effect of over 55% in size
# Target sequence (P10636 561-689 P618L limits assumed): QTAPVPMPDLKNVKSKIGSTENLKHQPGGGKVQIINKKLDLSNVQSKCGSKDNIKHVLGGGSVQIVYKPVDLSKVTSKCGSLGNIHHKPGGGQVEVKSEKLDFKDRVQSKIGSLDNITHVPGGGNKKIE
#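 Human tau K18 […] P301L fragment, 15 uM unlabeled plus 0.24 uM Alexa 594-labeled tau (final), with compound and 20 uM heparin in 100 mM sodium acetate pH 7; 6 hr at 37 C, then Alexa 594 FP read.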
# Tau fibril ThT = qHTS for Inhibitors of Tau Fibril Formation, Thioflavin T Binding; AID 1460, 2008; Potency, µM (titrated, usually from 57.4 µM), for the others: at the top dose activity, negative = inhibition, most hits filed as inhibitors; recombinant tau K18 P301L, heparin-induced fibrillization, ThT fluorescence; Microtubule-associated protein tau (Homo sapiens), P10636; 270,000 tested, 2.1% active; further: potency means the concentration at half of the fitted maximal effect; nearly all actives have a fitted effect of over 55% in size
#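 Heparin-induced fibrillization of the P301L-mutant K18 repeat-domain fragment of human tau was followed by ThT binding in quantitative high-throughput format.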
# Tau fluor counter = Counterscreen qHTS for Inhibitors of Tau Fibril Formation, Fluorescence Polarization; Potency, µM (highest dose often 57.7 µM), without a hit: top-dose activity change, negative = decrease; 280,000 tested, 0.93% active; AID 1463, 2008; tau K18 P301L (four-repeat tau fragment) Alexa594 fluorescence, heparin fibrillization; further: potency means the concentration at half of the fitted maximal effect; nearly all actives have a fitted effect of over 55% in size
#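 Human K18 P301L tau (15 uM unlabeled plus 0.24 uM Alexa 594-labeled, final) in 100 mM sodium acetate pH 7 was mixed with compound and 20 uM heparin and incubated 6 hr at 37 C.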
# The depositor's hits bear a star; ? = inconclusive; . = not tested or not shown; ! = not active in a repeat; [ ] = another dose, or the depositor's remark. Unless noted, the call rests on the fitted dose curve; in most records, active means well fitted curve in the direction sought with a large enough effect; inconclusive means small, poorly fitted or top-dose-only effect, or another doubt; inactive means no such curve, though single readings can be large; an effect the other way counts as inactive or inconclusive. On the % scale 0 is the no-effect control and ±100 the full control effect.
SMILES,FBPA coupling cs,USP1-UAF1 inh,Tau FP inhib,Tau fibril ThT,Tau fluor counter
O=C(Cn1c(=O)c2cccn2c2ccccc21)NCc1ccccc1F,.,-14%,-2%,?,?
CC(=O)Nc1ccc(Nc2nc(C)c([N+](=O)[O-])c(Nc3ccc(NC(C)=O)cc3)n2)cc1,-2,-11%,?,13µM*,-21%
C=CCN1CCN(C(c2ccc(Cl)cc2)c2nnnn2CCc2ccc(OC)c(OC)c2)CC1 (stereo not drawn),1,-12%,9%,-8%,-10%
C/C(=N\NC(=O)c1ccc(-c2ccccc2)cc1)C1C(=O)c2ccccc2C1=O,1,-23%,5%[2.34 µM],-11%,-11%
CCC(C(=O)O)N1C(=O)/C(=C/c2cccn2C)SC1=S (stereo not drawn),16,?,7%,13µM*,-1%
CNc1cc([N+](=O)[O-])ccc1N/C=C/C(=O)c1ccc2c(c1)OCO2,1,-16%,8%,3.5µM*,-27%
O=C1/C(=C\c2cccs2)N=C(c2cccs2)N1Nc1ccccc1,3,?,-18%,10µM*,?
CCCCC(=O)OC1=C(C(=O)c2ccccc2)N(C)S(=O)(=O)c2ccccc21,.,-30%,12%,14µM*,-23%
Cc1nnc(NC(=O)c2nc(S(=O)(=O)Cc3ccccc3)ncc2Cl)s1,.,-14%,?,?,-27%
O=C(c1ccco1)n1nc(-c2ccccc2)nc1NCc1ccccc1Cl,.,-15%,?,-8%,-16%
COc1ccc(-c2cc(C)no2)cc1S(=O)(=O)N1CCc2ccccc21,.,?,15%,?,28µM*[fluorescent]
COc1ccc(C2c3c(-c4ccccc4O)n[nH]c3C(=O)N2CCc2ccccc2)cc1 (stereo not drawn),.,-26%,?,-12%,?
CCOC(=O)N1CCc2c(sc3c2c(=O)n(Cc2ccccc2)c(=O)n3CC(=O)Nc2ccc(F)cc2)C1,.,?,10µM*,8%,?
COc1cc(/C=C/C(=O)c2ccc(NS(=O)(=O)c3ccc(C)cc3)cc2)ccc1OC(F)F,0,-20%,-8%,15%,10%
Cc1cc(/C=C2\SC(=S)NC2=O)c(C)[nH]1,1,-24%,3%,16µM*,?
COc1ccccc1-c1nccc(NCc2cccnc2)n1,2,.,.,.,.
O=C(CN1CCCc2ccccc21)N/N=C/c1c(O)ccc2ccccc12,1,?,15%,?,14µM*[quencher]
O=C1C(C2=C(O)c3ccccc3C2=O)=Nc2ccccc21,-16,14µM*,?,7.1µM*,?
CCOc1ccc(S(=O)(=O)N(C(=O)c2ccco2)c2cc3sc(=O)oc3c3ccccc23)cc1,-6,-21%,28µM*,14µM*,-22%
O=c1cc(-c2ccc(F)cc2F)[nH]c2ccc(F)cc12,2,.,1%[81.3 µM],-3%[81.4 µM],-6%[81.3 µM]
COc1cc(/C=C2\SC(=S)N(NC(=O)c3ccccc3OC)C2=O)ccc1O,1,-13%,.,.,.
CCOc1ccccc1NC(=O)c1ccc(F)c(S(=O)(=O)NCc2ccc3c(c2)OCO3)c1,.,-12%,-5%,-1%,-19%
Cc1ccc2c(c1)Sc1c(ccc3ccccc13)N2,-20,-20%,0%,3.2µM*,14µM*[quencher]
COc1ccc2[nH]cc(CCNc3ncnc4ccc(-c5cccc(C#N)c5)cc34)c2c1,-11,.,.,.,.
COc1cc(/C=C2\SC(=O)N(c3ccc(Cl)cc3)C2=O)cc([N+](=O)[O-])c1O,1,1%,3%,18µM*,?
SMILES,FBPA coupling cs,USP1-UAF1 inh,Tau FP inhib,Tau fibril ThT,Tau fluor counter
Cc1ccc(C(=O)/C=C/c2ccc(-c3ccccc3[N+](=O)[O-])o2)cc1,-11,-9%,-4%,8.9µM*,?
CC(C)(C)CC(=O)Nc1nnc2n1CCS2,.,?,-1%,-16%,-13%
CN(C)c1ccc(/C=C/c2ccc3c4ccccc4ccc3[n+]2-c2ccccc2)cc1,-2,?,?,2µM*,0.79µM*[fluorescent]
CC1CCN(C2=C(NS(=O)(=O)c3ccc(Cl)cc3)C(=O)c3ccccc3C2=O)CC1,-34*,-17%,-7%,?,?
COc1ccc(-c2[nH]c(-c3cccc(OC)c3)nc2SCC(=O)Nc2ccc3c(c2)OCO3)cc1,.,-18%,7%,?,6.3µM*[quencher]
CCOC(=O)C1CCCN(c2cc(NCCCO)c([N+](=O)[O-])c3nonc23)C1 (stereo not drawn),-3,.,3%,-7%,13%
COc1ccc(-c2nc(SCC(=O)Nc3ccc4c(c3)OCCO4)c(-c3ccccc3)[nH]2)cc1,.,-15%,?,?,8.9µM*[quencher]
Cc1ccc(CNC(=O)c2ccc(N3CCCC3)c(NC(=O)Nc3ccc(F)c(Cl)c3)c2)cc1,.,?,?,1%,?
Cc1ccc(Cn2cc(CCC(=O)NC3CCCCC3)c3ccccc32)cc1,.,-10%,0%,4%,-2%
Cc1cc(/C=C/c2ccc3cc(N(C)C)ccc3[n+]2C)c(C)n1-c1ccccc1,-27,.,-13%,.,.
Cc1cc(C)n(-c2nc3cc(Cl)c(Cl)cc3nc2Nc2c(C)cccc2C)n1,.,4%,-6%,-11%,-14%
COc1ccc(N/N=C(/C)c2cnnc(-c3ccccc3)n2)cc1,1,?,11%,2.8µM*,?
O=C(CCc1ccccc1)NNC(=O)Nc1ccc(Cl)cc1,1,-12%,.,.,.
O=C(Nc1ccc(Cl)c(Cl)c1)Nc1cc(S(=O)(=O)N2CCOCC2)ccc1N1CCCC1,-2,2%,?,5%,7.9µM*[quencher]
O=S(=O)(Nc1cccc2cccnc12)c1ccccc1,-39*!,-2%,.,.,.
COC(=O)[C@H]1C(OC)[C@@H](OC(=O)c2cc(OC)c(OC)c(OC)c2)C[C@@H]2CN3CCc4c([nH]c5cc(OC)ccc45)[C@H]3C[C@H]21 (stereo partly drawn),-13,.,?,10µM*,?
COc1ccc(-n2c(/C=C/c3cc(OC)c(OC)cc3OC)nc3cc4ccccc4cc3c2=O)cc1Cl,.,78%,?,3%,-11%
O=C(O)c1cccc(N/N=C/C2=C(Cl)c3cc(Cl)ccc3SC2)c1,11,-27%,?,6.3µM*,?
COc1ccc(CCNC(=O)c2ccc(Cn3c(=O)c4ccccc4n(Cc4ccc(F)cc4Cl)c3=O)cc2)cc1OC,.,-33%,-5%,-3%,-11%
CC1=CC(C)(C)N2C(=O)C(=Nc3ccc(O)cc3)c3cccc1c32,-45*,3.5µM*,28µM*,13µM*,?
Cc1ccc2nc(/C(C#N)=C/c3cccc(Br)c3)[nH]c2c1,.,-7%,-4%,5µM*,?
CCN(CC)S(=O)(=O)c1ccc(/C=C/C(=O)Nc2cccc(F)c2)cc1,-1,-8%,35µM*,?,?

# Screening results as filed in PubChem.
